Inconclusive results are not listed. Active and inactive are the calls of the source. The call rests on the fitted dose curve; in most records, active means well fitted cell-killing curve with a large enough effect; inconclusive means small, poorly fitted or top-dose-only effect, or effect the other way; inactive means flat fitted curve, though single readings scatter.
Experiments:
Experiment in all cases: Primary qHTS to identify gynecologic anti-cancer compounds using libraries of approved drugs and bioactive compounds (AID 1345084); further: nearly all actives have a fitted effect of over 55% in size
Conditions in all cases: Gynecologic cancer cell panel viability, ATPlite luminescence, 48 h; series mostly up to 57.5 µM
OV90 = tested on: OV90
Summary of the method: (§1)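 Luminescence from the ATPlite ATP-monitoring reagent indicates viable cell number; lower signal means cytotoxicity. Cells received compound 16 h after seeding and were exposed for 48 h across five concentrations.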

PA-1 = tested on: PA-1
Summary of the method: as §1

SKOV3 = tested on: SKOV3
Summary of the method: as §1

Tov-21-G = tested on: Tov-21-G
Summary of the method: as §1

Tov112D = tested on: Tov112D
Summary of the method: as §1
On the % scale 0 is the no-effect control and ±100 the full control effect.

COc1cc(-c2ccc(O)cc2)c(OC)c(O)c1C1=CC(=O)OC1CC(=O)O (stereo not given)
inactive: Potency (OV90) | Potency (PA-1) | Potency (SKOV3) | Potency (Tov-21-G) | Potency (Tov112D)

C[C@@H]1O[C@@H](O[C@H]2[C@H](O)[C@@H](O[C@@H]3O[C@H](CO)[C@H](O)[C@H](O)[C@H]3O)[C@H](O[C@H]3CC[C@@]4(C)C(CC[C@]5(C)C4CC=C4[C@@H]6CC(C)(C)CC[C@]6(C(=O)O[C@@H]6O[C@H](CO)[C@@H](O)[C@H](O)[C@H]6O)CC[C@]45C)C3(C)C)O[C@@H]2C(=O)O)[C@H](O)[C@H](O)[C@H]1O (stereo not given in full)
inactive: activity change, negative = cytotoxicity (OV90) 5.7% [at 11.6 µM] | activity change, negative = cytotoxicity (PA-1) 7.27% [at 11.6 µM] | activity change, negative = cytotoxicity (SKOV3) -3.61% [at 11.6 µM] | activity change, negative = cytotoxicity (Tov-21-G) 8.52% [at 11.6 µM] | activity change, negative = cytotoxicity (Tov112D) 3% [at 11.6 µM]

CC(=O)O[C@@H]1C(=O)C(C)=C(CCC(C)CC(=O)O)[C@@]2(C)CCCC(C)(C)C12 (stereo not given in full)
inactive: Potency (OV90) | Potency (PA-1) | Potency (SKOV3) | Potency (Tov-21-G) | Potency (Tov112D)

COC(=O)[C@]1(Cc2ccc(O)c(CC=C(C)C)c2)OC(=O)C(O)=C1c1ccc(O)cc1
inactive: Potency (OV90) | Potency (PA-1) | Potency (SKOV3) | Potency (Tov-21-G) | Potency (Tov112D)

COC(=O)C[C@@H]1C(C(=O)O)=CO[C@@H](O[C@@H]2O[C@H](CO)[C@@H](O)[C@H](O)[C@H]2O)/C1=C\COC(=O)/C=C/c1ccc(O)c(OC)c1
inactive: Potency (OV90) | Potency (PA-1) | Potency (SKOV3) | Potency (Tov-21-G) | Potency (Tov112D)

C=C1C(OC(C)=O)CCC2(C)CC3(O)OC(=O)C(C)=C3CC12 (stereo not given)
inactive: Potency (OV90) | Potency (PA-1) | Potency (SKOV3) | Potency (Tov-21-G) | Potency (Tov112D)

C=C(C)C(O)COc1ccc(CC(=O)O)cc1 (stereo not given)
inactive: Potency (OV90) | Potency (PA-1) | Potency (SKOV3) | Potency (Tov-21-G) | Potency (Tov112D)

C[C@@H]1O[C@@H](OC[C@H]2O[C@@H](OCc3ccccc3)[C@H](O)[C@@H](O)[C@@H]2O)[C@H](O)[C@H](O)[C@H]1O
inactive: Potency (OV90) | Potency (PA-1) | Potency (SKOV3) | Potency (Tov-21-G) | Potency (Tov112D)

C/C(=C/CO)CC[C@H]1[C@]2(C)C[C@H](O)CC(C)(C)[C@H]2CC[C@]1(C)O
inactive: Potency (OV90) | Potency (PA-1) | Potency (SKOV3) | Potency (Tov-21-G) | Potency (Tov112D)

C[C@@H]1O[C@@H](OC(=O)Cc2ccccc2)[C@H](O)[C@H](O)[C@H]1O
inactive: Potency (OV90) | Potency (PA-1) | Potency (SKOV3) | Potency (Tov-21-G) | Potency (Tov112D)

C=C1CCC2C(C)(C)CC(O)CC2(C)C1CCC(C)CC(=O)O (stereo not given)
inactive: Potency (OV90) | Potency (PA-1) | Potency (SKOV3) | Potency (Tov-21-G) | Potency (Tov112D)

OC[C@@]1(O)CO[C@H](OC[C@H]2O[C@@H](OC(CCCCc3ccc(O)cc3)CCc3ccc(O)cc3)[C@H](O[C@H]3OC[C@](O)(CO)[C@H]3O)[C@@H](O)[C@@H]2O)[C@@H]1O (stereo not given in full)
inactive: Potency (OV90) | Potency (PA-1) | Potency (SKOV3) | Potency (Tov-21-G) | Potency (Tov112D)

CCC(C)C(=O)O[C@H]1[C@@H](O[C@H]2O[C@H](CO)[C@@H](O)[C@H](O)[C@H]2O)O[C@H](CO)[C@@H](O)[C@@H]1O (stereo not given in full)
inactive: Potency (OV90) | Potency (PA-1) | Potency (SKOV3) | Potency (Tov-21-G) | Potency (Tov112D)

CC(=O)/C=C/C1(O)C(C)CC(O[C@@H]2O[C@H](CO)[C@@H](O)[C@H](O)[C@H]2O)CC1(C)C (stereo not given in full)
inactive: Potency (OV90) | Potency (PA-1) | Potency (SKOV3) | Potency (Tov-21-G) | Potency (Tov112D)

C=CC(C)(C)C12Nc3c(ccc4c3OC(C)(C)C=C4)C1(O)CC1C(=O)N3CCCC3C(=O)N12 (stereo not given)
inactive: Potency (OV90) | Potency (PA-1) | Potency (SKOV3) | Potency (Tov-21-G) | Potency (Tov112D)

CC(C)CC(c1c(O)c(C=O)c(O)c(C=O)c1O)C1CCC(C)(O)C2CC(C(C)(C)O)CCC12C (stereo not given)
inactive: Potency (OV90) | Potency (PA-1) | Potency (SKOV3) | Potency (Tov-21-G) | Potency (Tov112D)

COC(=O)C(CC1(O)c2ccccc2N2C(=O)C(CC(C)C)NC21)n1cnc2ccccc2c1=O (stereo not given)
inactive: Potency (OV90) | Potency (PA-1) | Potency (SKOV3) | Potency (Tov-21-G) | Potency (Tov112D)

CC12CC(O)C(O)C=C1c1cc(O)cc(O)c1C(=O)O2 (stereo not given)
inactive: Potency (OV90) | Potency (PA-1) | Potency (SKOV3) | Potency (Tov-21-G) | Potency (Tov112D)

CC1=C(CO)C2(C)CCCC(C)(C)C2C(O)C1O (stereo not given)
inactive: Potency (OV90) | Potency (PA-1) | Potency (SKOV3) | Potency (Tov-21-G) | Potency (Tov112D)

C=C[C@H]1[C@H](O[C@@H]2O[C@H](CO)[C@@H](O)[C@H](O)[C@H]2O)OC=C(C(=O)OC)[C@H]1CCO
inactive: Potency (OV90) | Potency (PA-1) | Potency (SKOV3) | Potency (Tov-21-G) | Potency (Tov112D)

Cc1ccc(C)c(NC(=O)CNS(=O)(=O)c2ccc3[nH]c(=O)oc3c2)c1
inactive: Potency (OV90) | Potency (PA-1) | Potency (SKOV3) | Potency (Tov-21-G) | Potency (Tov112D)

CC(C)c1ccc2c(c1)C(=O)CC1C(C)(C(=O)O)CCCC21C (stereo not given)
inactive: Potency (OV90) | Potency (PA-1) | Potency (SKOV3) | Potency (Tov-21-G) | Potency (Tov112D)
